PubChem BioAssay (Tox21)
Results filed as inconclusive are left out. Where a call stands in place of a potency, no number is given. Calls of active or inactive are those of the source. Calls follow the shape of the dose curve; as a rule, active = well fitted inhibition curve with a large enough effect in the repeat runs; inconclusive = weak or mixed curves, or effect the other way; inactive = no such curve, though single readings can be large or run the other way.

target: Androgen receptor (Homo sapiens) (UniProt P10275); test: qHTS assay to identify small molecule antagonists of the androgen receptor (AR) signaling pathway using the MDA cell line (AID 743042; also: nearly all actives have a fitted effect of over 55% in size); conditions: MDA-kb2 AR-luc, MMTV luciferase, R1881 antagonist, 16 h; series mostly up to 70.3 µM
Sequence (P10275 whole entry, looked up): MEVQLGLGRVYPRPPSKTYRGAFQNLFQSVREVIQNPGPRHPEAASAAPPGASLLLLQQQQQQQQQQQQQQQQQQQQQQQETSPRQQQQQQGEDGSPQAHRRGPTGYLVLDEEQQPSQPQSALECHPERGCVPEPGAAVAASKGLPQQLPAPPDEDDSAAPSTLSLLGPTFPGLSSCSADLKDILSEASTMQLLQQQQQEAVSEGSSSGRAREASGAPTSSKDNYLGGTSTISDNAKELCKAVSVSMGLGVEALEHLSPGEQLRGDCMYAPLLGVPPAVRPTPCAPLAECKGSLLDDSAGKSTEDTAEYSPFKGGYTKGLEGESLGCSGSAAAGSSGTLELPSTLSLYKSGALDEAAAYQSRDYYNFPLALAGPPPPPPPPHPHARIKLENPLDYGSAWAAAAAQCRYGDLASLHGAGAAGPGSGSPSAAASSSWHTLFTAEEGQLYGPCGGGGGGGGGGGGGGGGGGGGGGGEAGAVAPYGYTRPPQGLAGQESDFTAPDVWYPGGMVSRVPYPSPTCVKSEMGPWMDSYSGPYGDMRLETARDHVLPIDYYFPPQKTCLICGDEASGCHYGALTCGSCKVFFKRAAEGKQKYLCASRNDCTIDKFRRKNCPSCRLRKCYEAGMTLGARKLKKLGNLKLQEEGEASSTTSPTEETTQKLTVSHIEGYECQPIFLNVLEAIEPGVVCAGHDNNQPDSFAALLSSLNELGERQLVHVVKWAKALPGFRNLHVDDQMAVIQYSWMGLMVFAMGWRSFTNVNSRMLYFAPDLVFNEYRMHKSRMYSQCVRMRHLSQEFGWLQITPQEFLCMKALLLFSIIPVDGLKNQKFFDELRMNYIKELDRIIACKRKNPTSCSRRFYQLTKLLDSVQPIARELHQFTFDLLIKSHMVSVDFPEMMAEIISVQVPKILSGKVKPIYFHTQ
Outline: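 Antagonist mode: compounds plus R1881 agonist added to MDA-kb2 AR-luc cells, incubated 16 h at 37C. Luciferase reporter luminescence quantified, with multiplexed CellTiter-Fluor readout for cell viability.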
Potency is read from the fitted curve at half-maximal effect.

Structure (SMILES)	Potency
O=C1/C(=C\c2cccs2)CCC/C1=C\c1cccs1	inactive
C/C=C1\NC(=O)[C@H]2CSSCC/C=C/[C@H](CC(=O)N[C@H](C(C)C)C(=O)N2)OC(=O)C(C(C)C)NC1=O (some centres undefined)	inactive
CCN(CC)c1ccc(C(=C2C=CC(=[N+](CC)CC)C=C2)c2ccccc2)cc1	0.473 µM (active)
CCCCC(F)(F)[C@@]1(O)CC[C@H]2[C@@H](CC(=O)[C@@H]2CCCCCCC(=O)O)O1	inactive
CS(=O)(=O)Nc1cc2occ(NC=O)c(=O)c2cc1Oc1ccccc1	inactive
Cc1cccc(C)c1Nc1ncccc1C(=O)O	inactive
CCC(=O)OCC(=O)[C@@]1(OC(=O)CC)[C@@H](C)C[C@H]2[C@@H]3CCC4=CC(=O)C=C[C@]4(C)[C@@]3(Cl)[C@@H](O)C[C@@]21C	inactive
Cc1cc2nc3c(=O)[nH]c(=O)nc-3n(C[C@H](O)[C@H](O)[C@H](O)COP(=O)(O)OP(=O)(O)OC[C@H]3O[C@@H](n4cnc5c(N)ncnc54)[C@H](O)[C@@H]3O)c2cc1C	inactive
CO[C@H]1C[C@@H]2CC[C@@H](C)[C@@](O)(O2)C(=O)C(=O)N2CCCC[C@H]2C(=O)O[C@H]([C@H](C)C[C@@H]2CC[C@@H](OCCO)[C@H](OC)C2)CC(=O)[C@H](C)/C=C(\C)[C@@H](O)[C@@H](OC)C(=O)[C@H](C)C[C@H](C)/C=C/C=C/C=C/1C	23.7 µM (active)
